The supplement of paper PMC10849652
The full data set covers some 7,900 targets. This sample favours those with a hit. About 0.6% of all pairs of compound and target were hits.

What was measured:
Experiment in all cases: log2 fold change, soluble protein after heating vs DMSO (PISA); higher = thermal stabilisation; K562 cells, 10 uM, 30 min; active = over 0.2 and 3.5 SD of the protein, either way, in both replicates (recomputed)
[1] = compound: CN1CCN(CCOc2cc(OC3CCOCC3)c3c(Nc4c(Cl)ccc5c4OCO5)ncnc3c2)CC1 [saracatinib]
In short: (§1)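 K562 cells at 2×10^6 cells/mL were treated with 10 μM compound for 30 min. Aliquots were heated for 3 min across 48°C-58°C, pooled, and extracted in PBS with 0.5% NP-40 at 4°C; soluble protein was the supernatant after 21,000xg for 90 min. Soluble protein was quantified by TMTpro 16plex LC-MS/MS with channel sums equalised, and reported as log2 fold change in thermal stability against DMSO controls, with values from duplicates.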

[2] = compound: CN1CC[C@H](c2c(O)cc(O)c3c(=O)cc(-c4ccccc4Cl)oc23)[C@H](O)C1 [alvocidib]
In short: as §1

[3] = compound: CNC(=O)C1=CC=CC=C1NC2=NC(=NC=C2Cl)NC3=C(C=C(C=C3)N4CCOCC4)OC
In short: as §1

[4] = compound: CNc1nc(-c2ccc3c(N)n[nH]c3c2)cc(N2C[C@@H](C(=O)NC3CCCCC3)CC[C@H]2C)n1
In short: as §1

[5] = compound: CNC(=O)c1ccc(Nc2ncc(C(F)(F)F)c(NCc3nccnc3N(C)S(C)(=O)=O)n2)cc1 [defactinib]
In short: as §1

[6] = compound: CNCc1ccc(-c2[nH]c3cc(F)cc4c3c2CCNC4=O)cc1 [rucaparib]
In short: as §1

[7] = compound: COC(=O)N[C@@H](C)CNc1nccc(-c2cn(C(C)C)nc2-c2cc(Cl)cc(NS(C)(=O)=O)c2F)n1 [encorafenib]
In short: as §1

[8] = compound: COC(=O)[C@H](CCSC)NC(=O)C1=C(C=C(C=C1)NC[C@H](CS)N)C2=CC=CC=C2
In short: as §1

[9] = compound: CN1CCc2c(c3ccccc3n2Cc2ccc(C(=O)NO)cc2)C1 [Tubastatin A]
In short: as §1

[10] = compound: CN1CCN(c2nc(C3=C(c4c[nH]c5ccccc45)C(=O)NC3=O)c3ccccc3n2)CC1 [sotrastaurin]
In short: as §1

Measured: log2 fold change

PCBP2 (UniProt F8VZX2)
inactive: [1] 0.009 | [2] -0.3 | [3] 0.06 | [4] 0.084

PPP2R5B (UniProt Q15173)
Chain of UniProt Q15173 (Q15173 whole entry, looked up): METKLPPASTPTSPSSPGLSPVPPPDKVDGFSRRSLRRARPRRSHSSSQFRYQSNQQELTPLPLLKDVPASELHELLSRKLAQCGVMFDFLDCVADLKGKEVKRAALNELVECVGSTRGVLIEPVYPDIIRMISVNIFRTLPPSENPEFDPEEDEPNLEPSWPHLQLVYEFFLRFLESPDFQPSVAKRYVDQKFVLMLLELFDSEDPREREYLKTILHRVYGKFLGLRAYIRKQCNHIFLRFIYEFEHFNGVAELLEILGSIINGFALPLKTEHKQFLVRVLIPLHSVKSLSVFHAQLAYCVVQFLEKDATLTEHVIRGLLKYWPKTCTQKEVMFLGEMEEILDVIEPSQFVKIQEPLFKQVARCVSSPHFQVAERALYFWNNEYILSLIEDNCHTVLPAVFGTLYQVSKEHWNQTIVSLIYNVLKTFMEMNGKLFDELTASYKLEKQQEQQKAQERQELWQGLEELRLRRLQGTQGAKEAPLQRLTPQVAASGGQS
inactive: [1] -0.161 | [3] -0.064 | [5] 0.051 | [6] -0.015 | [4] -0.043 | [7] 0.07 | [8] -0.135

PIAS4 (UniProt Q8N2W9)
Chain of UniProt Q8N2W9 (Q8N2W9 whole entry, looked up): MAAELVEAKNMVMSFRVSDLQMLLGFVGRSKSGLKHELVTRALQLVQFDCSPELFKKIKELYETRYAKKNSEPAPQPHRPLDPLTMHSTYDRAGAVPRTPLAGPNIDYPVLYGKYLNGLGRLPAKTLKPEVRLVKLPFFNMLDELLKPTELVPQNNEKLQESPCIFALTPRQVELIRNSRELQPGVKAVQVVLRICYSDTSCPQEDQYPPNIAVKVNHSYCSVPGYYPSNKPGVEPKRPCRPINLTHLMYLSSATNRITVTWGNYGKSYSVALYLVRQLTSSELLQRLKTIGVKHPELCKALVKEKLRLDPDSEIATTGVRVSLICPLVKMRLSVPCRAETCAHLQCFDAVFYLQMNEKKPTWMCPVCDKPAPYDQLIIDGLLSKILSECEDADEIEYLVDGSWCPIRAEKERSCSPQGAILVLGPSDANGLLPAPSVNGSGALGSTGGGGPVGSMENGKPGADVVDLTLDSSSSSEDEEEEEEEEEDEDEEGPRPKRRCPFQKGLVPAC
inactive: [1] -0.207 | [9] -0.057 | [4] -0.043

PSD3 (UniProt Q9NYI0)
inactive: [2] -0.054 | [5] -0.004 | [6] -0.03 | [7] 0.003 | [8] -0.019

PSMA3 (UniProt H0YJ03)
inactive: [1] -0.185 | [2] 0.073 | [9] 0.314 | [5] -0.023 | [6] 0.151 | [4] 0.067 | [7] -0.142 | [8] 0.087

PSMC3 (UniProt E9PLG2)
inactive: [1] -0.197 | [10] 0.081 | [9] 0.079 | [5] 0.172 | [4] -0.252 | [8] -0.026

PCNX1 (UniProt Q96RV3)
Chain of UniProt Q96RV3 (Q96RV3 whole entry, looked up): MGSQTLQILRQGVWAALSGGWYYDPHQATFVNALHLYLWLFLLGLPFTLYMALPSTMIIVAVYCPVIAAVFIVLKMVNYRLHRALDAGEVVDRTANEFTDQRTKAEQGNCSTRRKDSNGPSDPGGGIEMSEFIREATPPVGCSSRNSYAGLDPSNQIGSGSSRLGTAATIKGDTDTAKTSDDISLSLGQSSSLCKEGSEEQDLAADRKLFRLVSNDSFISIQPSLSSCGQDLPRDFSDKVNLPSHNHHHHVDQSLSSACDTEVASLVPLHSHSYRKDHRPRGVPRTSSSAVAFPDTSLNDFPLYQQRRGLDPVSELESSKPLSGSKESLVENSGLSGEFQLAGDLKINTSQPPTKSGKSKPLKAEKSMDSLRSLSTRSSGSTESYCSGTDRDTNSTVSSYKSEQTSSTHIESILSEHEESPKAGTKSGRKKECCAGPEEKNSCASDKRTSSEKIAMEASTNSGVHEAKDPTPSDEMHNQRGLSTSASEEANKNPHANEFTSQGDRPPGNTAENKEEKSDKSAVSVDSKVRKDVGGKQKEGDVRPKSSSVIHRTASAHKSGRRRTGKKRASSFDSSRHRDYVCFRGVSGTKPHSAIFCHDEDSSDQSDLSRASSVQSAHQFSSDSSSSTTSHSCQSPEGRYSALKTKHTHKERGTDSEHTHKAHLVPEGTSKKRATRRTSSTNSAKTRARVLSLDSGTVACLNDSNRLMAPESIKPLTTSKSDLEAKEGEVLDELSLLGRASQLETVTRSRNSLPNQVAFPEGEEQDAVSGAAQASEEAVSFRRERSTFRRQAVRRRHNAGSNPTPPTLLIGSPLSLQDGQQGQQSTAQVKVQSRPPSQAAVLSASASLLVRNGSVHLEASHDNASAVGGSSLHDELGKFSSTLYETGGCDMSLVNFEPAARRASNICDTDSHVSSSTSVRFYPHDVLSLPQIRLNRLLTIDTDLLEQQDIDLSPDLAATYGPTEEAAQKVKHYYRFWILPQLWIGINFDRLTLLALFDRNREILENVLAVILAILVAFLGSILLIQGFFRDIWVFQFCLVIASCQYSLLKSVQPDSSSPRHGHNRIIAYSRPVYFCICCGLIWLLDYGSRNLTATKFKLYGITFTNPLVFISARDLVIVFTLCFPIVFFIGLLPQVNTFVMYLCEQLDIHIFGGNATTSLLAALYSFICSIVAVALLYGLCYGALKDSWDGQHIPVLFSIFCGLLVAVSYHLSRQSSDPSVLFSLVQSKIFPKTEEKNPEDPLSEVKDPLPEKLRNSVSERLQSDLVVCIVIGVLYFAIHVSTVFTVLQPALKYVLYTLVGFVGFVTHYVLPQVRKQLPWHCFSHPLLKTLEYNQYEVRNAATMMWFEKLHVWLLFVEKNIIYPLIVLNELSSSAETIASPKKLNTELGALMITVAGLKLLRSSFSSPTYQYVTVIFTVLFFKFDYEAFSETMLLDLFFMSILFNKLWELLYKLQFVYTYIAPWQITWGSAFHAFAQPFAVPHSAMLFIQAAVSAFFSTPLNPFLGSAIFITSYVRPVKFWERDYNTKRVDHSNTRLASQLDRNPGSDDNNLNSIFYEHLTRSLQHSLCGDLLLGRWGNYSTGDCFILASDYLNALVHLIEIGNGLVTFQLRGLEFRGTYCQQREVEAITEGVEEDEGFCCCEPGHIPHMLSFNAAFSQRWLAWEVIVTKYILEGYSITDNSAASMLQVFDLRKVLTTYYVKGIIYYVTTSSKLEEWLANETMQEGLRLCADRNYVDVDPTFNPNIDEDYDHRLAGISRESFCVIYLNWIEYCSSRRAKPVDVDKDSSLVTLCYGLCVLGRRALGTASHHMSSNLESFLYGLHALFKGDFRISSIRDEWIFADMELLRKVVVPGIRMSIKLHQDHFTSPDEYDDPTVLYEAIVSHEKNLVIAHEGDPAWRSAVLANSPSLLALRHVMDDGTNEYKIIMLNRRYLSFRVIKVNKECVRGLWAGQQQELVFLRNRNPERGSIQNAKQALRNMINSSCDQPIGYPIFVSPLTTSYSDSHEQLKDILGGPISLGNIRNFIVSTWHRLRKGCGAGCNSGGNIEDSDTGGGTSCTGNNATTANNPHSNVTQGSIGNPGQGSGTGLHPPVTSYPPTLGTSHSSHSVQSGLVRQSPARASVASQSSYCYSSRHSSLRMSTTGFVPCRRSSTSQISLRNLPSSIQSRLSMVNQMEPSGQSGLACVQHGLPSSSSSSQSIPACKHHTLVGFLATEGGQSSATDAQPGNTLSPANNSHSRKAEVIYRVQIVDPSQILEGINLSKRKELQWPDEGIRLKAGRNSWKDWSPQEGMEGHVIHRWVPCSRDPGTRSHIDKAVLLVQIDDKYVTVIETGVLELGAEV
inactive: [9] -0.041 | [5] 0.027 | [6] -0.123 | [7] 0.085 | [8] -0.039

PNN (UniProt Q9H307)
Chain of UniProt Q9H307 (Q9H307 whole entry, looked up): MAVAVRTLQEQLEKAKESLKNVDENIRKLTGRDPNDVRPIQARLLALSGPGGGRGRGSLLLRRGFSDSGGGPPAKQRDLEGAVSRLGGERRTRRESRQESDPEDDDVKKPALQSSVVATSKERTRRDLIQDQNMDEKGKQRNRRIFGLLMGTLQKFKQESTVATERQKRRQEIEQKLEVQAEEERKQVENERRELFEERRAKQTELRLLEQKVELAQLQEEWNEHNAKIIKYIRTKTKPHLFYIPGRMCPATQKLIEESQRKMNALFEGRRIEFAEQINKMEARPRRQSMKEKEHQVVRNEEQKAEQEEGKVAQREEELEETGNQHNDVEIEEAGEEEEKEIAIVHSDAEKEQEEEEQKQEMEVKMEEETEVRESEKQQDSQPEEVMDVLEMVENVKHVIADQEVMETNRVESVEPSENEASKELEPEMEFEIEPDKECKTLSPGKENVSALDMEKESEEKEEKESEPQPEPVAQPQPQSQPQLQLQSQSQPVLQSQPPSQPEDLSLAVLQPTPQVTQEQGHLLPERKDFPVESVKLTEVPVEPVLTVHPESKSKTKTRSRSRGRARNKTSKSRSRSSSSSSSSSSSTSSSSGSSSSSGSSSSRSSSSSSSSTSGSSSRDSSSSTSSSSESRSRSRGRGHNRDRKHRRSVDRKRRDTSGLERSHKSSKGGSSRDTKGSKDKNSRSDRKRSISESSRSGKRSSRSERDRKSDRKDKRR
inactive: [1] -0.037 | [10] -0.044 | [2] -0.12 | [3] -0.067 | [6] 0.303 | [4] -0.071 | [7] -0.174

PHLDB1 isoform 2 (UniProt Q86UU1)
inactive: [1] -0.02 | [2] -0.353 | [9] -0.023 | [3] -0.164 | [5] -0.035 | [6] 0.011 | [4] 0.066 | [7] 0.089 | [8] -0.001

POLR2E (UniProt P19388)
inactive: [1] -0.077 | [2] 0.212 | [9] -0.009 | [3] -0.076 | [5] 0.216 | [6] 0.153 | [4] 0.104 | [7] 0.025 | [8] -0.081

PPP1R12C (UniProt Q9BZL4)
Chain of UniProt Q9BZL4 (Q9BZL4 whole entry, looked up): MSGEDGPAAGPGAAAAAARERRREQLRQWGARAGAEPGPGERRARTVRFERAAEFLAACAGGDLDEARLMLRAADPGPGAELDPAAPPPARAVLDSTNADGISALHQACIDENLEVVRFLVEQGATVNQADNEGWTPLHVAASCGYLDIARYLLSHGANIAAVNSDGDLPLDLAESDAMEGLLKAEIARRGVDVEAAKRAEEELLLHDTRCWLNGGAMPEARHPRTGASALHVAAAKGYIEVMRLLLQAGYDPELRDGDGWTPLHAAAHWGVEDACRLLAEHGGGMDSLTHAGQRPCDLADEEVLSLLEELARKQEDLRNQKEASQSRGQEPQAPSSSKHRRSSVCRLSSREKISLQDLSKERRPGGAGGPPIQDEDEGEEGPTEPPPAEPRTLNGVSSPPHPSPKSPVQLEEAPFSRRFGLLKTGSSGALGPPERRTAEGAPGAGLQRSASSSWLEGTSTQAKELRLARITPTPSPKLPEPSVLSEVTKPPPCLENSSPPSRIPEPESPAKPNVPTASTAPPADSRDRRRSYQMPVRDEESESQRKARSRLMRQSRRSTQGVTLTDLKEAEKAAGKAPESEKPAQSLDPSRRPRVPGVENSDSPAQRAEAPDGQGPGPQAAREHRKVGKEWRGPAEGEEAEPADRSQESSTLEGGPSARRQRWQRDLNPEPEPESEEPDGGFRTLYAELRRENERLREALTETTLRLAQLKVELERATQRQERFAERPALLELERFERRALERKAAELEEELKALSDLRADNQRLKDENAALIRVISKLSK
inactive: [1] -0.115 | [10] -0.157 | [9] 0.014 | [3] 0.113 | [5] -0.205 | [6] 0.184 | [4] -0.164 | [7] -0.013 | [8] 0.035

PHC3 isoform 7 (UniProt Q8NDX5)
inactive: [10] -0.071 | [2] -0.057 | [3] -0.007 | [6] -0.276 | [7] 0.154

PLCL1 (UniProt Q15111)
inactive: [10] 0.032 | [2] 0.109 | [9] 0.166 | [3] -0.131 | [5] -0.02 | [6] 0.2 | [7] 0.018 | [8] 0.047

PTEN isoform 2 (UniProt P60484)
inactive: [3] -0.247 | [6] -0.108 | [7] 0.015

PPP1R12B isoform 6 (UniProt O60237)
inactive: [3] 0
